In ChEMBL document CHEMBL2218924, “A broad activity screen in support of a chemogenomic map for kinase signalling research and drug discovery” (Biochem J, 2013) one finds residual activity data, which are given here for seven molecules.

Assay [1] has as its target Calcium/calmodulin-dependent protein kinase type 1 (Homo sapiens) (UniProt Q14012). As to conditions: at 1 µM.
For assay [2] the target is unchanged. As to conditions: at 10 µM.
For assay [3], the target named is Calcium/calmodulin-dependent protein kinase type II subunit gamma (Homo sapiens) (UniProt Q13555). As to conditions: at 1 µM.
Assay [4] shares this target. As to conditions: at 10 µM.
Assay [5] has as its target Calcium/calmodulin-dependent protein kinase type II subunit delta (Homo sapiens) (UniProt Q13557). Conditions: at 1 µM.
For assay [6] the target is unchanged. As to conditions: at 10 µM.
For assay [7], the target named is T1, Calcium/calmodulin-dependent protein kinase type IV (Homo sapiens) (UniProt Q16566).
T1 sequence (whole entry): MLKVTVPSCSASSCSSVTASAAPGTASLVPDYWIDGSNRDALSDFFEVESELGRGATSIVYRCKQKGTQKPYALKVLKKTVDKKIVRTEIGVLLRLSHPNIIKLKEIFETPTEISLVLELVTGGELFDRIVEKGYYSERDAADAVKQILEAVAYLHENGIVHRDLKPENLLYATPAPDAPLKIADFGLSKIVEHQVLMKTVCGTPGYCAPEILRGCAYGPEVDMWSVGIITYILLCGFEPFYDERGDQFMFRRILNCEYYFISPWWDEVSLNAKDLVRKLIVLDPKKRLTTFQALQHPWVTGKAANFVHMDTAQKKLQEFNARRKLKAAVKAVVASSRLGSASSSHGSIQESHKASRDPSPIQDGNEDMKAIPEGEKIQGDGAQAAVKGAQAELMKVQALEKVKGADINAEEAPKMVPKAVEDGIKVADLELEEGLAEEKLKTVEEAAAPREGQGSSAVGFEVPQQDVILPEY
As to conditions: at 1 µM.

Assay [8] has as its target T1, Calcium/calmodulin-dependent protein kinase type IV (Homo sapiens). Conditions: at 10 µM.
Assay [9] addresses Death-associated protein kinase 1 (Homo sapiens) (UniProt P53355). As to conditions: at 10 µM.
The target of assay [10] is Death-associated protein kinase 2 (Homo sapiens) (UniProt Q9UIK4). Conditions: at 1 µM.
Assay [11] has the same target. Conditions: at 10 µM.
Assay [12] has as its target T2, Serine/threonine-protein kinase DCLK2 (Homo sapiens) (UniProt Q8N568).
T2 sequence (whole entry): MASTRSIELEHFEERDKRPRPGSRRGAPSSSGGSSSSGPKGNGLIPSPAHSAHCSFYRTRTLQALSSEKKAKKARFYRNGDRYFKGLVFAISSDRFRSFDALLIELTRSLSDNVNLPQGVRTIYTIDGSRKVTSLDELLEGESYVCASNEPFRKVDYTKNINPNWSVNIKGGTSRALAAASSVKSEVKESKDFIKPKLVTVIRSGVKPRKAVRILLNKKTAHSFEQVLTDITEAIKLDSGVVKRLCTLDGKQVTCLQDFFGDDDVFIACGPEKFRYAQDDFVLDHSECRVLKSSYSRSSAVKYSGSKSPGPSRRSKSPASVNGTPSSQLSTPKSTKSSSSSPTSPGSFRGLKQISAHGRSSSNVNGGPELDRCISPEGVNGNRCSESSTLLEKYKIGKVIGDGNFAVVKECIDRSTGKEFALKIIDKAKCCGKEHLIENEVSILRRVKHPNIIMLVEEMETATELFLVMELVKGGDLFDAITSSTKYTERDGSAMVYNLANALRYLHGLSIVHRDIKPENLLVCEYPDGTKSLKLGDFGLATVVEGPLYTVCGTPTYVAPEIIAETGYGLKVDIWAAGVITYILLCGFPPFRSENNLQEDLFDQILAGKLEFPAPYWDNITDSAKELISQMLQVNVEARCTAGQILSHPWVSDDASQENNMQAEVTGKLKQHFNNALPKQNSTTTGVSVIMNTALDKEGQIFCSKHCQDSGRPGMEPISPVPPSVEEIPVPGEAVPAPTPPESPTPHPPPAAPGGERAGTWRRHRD
As to conditions: at 1 µM.

The target in assay [13] is T2, Serine/threonine-protein kinase DCLK2 (Homo sapiens). As to conditions: at 10 µM.
Assay [14] addresses T3, Discoidin domain-containing receptor 2 (Homo sapiens) (UniProt Q16832).
T3 sequence (whole entry): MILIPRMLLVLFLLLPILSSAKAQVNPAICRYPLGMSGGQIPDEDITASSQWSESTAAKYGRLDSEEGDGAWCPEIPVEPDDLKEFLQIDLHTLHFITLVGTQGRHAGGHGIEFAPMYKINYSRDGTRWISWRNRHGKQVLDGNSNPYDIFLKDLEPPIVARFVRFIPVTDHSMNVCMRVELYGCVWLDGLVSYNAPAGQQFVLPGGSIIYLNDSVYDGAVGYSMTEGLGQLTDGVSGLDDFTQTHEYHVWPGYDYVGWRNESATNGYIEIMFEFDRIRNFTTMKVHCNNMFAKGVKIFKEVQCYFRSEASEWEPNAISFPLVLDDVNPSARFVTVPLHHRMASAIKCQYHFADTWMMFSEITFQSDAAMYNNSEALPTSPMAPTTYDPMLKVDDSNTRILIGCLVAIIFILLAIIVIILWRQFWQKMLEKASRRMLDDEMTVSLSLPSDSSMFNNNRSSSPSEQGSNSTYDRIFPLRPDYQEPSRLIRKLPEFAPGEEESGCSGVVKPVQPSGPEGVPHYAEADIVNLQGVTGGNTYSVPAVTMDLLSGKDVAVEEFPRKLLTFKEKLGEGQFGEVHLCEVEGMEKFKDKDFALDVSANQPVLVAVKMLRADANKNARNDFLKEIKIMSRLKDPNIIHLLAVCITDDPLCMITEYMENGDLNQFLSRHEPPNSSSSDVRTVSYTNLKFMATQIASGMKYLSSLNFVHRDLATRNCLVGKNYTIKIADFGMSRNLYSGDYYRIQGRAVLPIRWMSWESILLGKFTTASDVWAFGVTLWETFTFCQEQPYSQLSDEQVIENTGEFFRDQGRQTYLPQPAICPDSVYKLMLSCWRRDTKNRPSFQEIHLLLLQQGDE
Conditions: at 1 µM.

The target in assay [15] is T3, Discoidin domain-containing receptor 2 (Homo sapiens). Conditions: at 10 µM.
Assay [16] has as its target T4, Myotonin-protein kinase (Homo sapiens) (UniProt Q09013).
T4 sequence (whole entry): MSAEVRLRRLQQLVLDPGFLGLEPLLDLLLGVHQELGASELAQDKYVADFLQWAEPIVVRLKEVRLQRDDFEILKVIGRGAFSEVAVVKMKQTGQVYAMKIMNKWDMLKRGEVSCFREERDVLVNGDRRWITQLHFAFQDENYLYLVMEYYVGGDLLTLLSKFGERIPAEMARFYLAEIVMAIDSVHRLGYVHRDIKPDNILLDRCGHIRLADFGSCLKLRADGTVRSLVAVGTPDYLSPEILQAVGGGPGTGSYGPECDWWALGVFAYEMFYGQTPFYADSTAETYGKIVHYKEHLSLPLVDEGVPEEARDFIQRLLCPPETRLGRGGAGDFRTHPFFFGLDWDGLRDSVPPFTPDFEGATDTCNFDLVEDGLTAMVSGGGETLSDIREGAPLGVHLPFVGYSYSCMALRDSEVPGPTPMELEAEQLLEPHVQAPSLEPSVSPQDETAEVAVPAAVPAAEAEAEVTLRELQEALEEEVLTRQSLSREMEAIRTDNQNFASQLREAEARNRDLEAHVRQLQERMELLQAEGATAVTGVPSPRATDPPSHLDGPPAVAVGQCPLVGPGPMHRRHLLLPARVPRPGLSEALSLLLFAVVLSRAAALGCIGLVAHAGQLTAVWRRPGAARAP
As to conditions: at 1 µM.

Assay [17] has as its target T4, Myotonin-protein kinase (Homo sapiens). As to conditions: at 10 µM.
Assay [18] concerns the target T5, Serine/threonine-protein kinase 17A (Homo sapiens) (UniProt Q9UEE5).
T5 sequence (whole entry): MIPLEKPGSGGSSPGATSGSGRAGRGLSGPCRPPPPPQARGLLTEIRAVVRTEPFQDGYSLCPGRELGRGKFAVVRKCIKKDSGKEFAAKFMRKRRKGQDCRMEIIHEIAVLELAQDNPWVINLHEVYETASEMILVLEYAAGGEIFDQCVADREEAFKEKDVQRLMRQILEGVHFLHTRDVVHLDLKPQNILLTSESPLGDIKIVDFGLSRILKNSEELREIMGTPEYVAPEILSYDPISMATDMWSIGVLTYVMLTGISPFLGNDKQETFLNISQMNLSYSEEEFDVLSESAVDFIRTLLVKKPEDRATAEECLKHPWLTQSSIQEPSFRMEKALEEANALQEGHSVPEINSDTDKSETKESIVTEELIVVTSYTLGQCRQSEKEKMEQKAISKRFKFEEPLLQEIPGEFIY
As to conditions: at 1 µM.

For assay [19], the target named is Calcium/calmodulin-dependent protein kinase type II subunit beta (Homo sapiens) (UniProt Q13554). Conditions: at 1 µM.
For assay [20] the target is unchanged. Conditions: at 10 µM.

Chain of Calcium/calmodulin-dependent protein kinase type II subunit delta (Homo sapiens) (Q13557 whole entry): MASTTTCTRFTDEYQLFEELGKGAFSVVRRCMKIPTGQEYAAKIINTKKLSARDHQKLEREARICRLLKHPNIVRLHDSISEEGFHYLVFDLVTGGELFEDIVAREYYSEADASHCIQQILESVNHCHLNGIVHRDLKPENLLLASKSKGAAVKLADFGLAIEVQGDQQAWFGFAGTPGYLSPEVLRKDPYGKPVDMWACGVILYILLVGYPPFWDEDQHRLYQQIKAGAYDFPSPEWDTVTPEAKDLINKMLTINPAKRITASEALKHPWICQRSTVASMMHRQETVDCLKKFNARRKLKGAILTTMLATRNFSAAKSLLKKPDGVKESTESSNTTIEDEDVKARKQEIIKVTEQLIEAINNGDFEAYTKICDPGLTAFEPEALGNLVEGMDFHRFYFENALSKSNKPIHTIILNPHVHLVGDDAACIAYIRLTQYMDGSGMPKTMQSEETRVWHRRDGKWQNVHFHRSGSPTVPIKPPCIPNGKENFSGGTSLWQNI
Chain of Calcium/calmodulin-dependent protein kinase type 1 (Homo sapiens) (Q14012 whole entry, looked up): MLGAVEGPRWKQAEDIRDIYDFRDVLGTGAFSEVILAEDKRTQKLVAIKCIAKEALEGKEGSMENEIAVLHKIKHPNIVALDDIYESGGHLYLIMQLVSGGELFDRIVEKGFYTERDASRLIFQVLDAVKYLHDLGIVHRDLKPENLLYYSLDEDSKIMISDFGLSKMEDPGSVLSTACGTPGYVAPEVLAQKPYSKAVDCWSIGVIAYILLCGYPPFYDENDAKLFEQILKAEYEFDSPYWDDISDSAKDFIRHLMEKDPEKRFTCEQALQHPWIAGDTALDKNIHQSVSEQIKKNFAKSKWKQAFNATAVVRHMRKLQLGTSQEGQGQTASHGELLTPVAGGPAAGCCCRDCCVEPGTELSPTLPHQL
Chain of Calcium/calmodulin-dependent protein kinase type II subunit beta (Homo sapiens) (Q13554 whole entry): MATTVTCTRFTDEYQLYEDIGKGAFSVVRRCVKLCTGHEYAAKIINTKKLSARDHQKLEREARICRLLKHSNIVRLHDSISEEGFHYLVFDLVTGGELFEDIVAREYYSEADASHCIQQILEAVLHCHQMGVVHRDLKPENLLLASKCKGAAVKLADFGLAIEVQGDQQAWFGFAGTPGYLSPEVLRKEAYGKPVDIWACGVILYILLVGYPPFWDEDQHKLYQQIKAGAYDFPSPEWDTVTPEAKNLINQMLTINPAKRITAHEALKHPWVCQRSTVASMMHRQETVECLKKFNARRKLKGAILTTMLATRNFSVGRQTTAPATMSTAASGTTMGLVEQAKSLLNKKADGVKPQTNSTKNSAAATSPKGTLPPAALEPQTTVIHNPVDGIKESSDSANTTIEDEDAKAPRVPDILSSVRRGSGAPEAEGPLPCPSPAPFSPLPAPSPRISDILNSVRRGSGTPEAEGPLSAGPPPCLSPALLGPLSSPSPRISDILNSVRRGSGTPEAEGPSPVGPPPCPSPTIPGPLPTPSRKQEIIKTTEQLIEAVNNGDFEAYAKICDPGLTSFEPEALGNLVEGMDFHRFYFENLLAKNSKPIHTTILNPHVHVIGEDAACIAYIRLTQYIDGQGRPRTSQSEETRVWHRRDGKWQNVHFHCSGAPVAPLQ
Chain of Death-associated protein kinase 2 (Homo sapiens) (Q9UIK4 whole entry, looked up): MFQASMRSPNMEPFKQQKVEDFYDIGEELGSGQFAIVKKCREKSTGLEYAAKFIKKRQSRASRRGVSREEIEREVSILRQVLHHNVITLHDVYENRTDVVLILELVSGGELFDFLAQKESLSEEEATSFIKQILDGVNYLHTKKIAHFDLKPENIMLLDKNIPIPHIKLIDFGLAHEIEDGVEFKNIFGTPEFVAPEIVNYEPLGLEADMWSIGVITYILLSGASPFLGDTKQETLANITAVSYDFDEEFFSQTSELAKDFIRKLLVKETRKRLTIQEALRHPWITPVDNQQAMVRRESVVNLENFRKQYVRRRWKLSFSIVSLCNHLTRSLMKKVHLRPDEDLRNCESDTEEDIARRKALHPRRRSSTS
Chain of Death-associated protein kinase 1 (Homo sapiens) (P53355 whole entry, looked up): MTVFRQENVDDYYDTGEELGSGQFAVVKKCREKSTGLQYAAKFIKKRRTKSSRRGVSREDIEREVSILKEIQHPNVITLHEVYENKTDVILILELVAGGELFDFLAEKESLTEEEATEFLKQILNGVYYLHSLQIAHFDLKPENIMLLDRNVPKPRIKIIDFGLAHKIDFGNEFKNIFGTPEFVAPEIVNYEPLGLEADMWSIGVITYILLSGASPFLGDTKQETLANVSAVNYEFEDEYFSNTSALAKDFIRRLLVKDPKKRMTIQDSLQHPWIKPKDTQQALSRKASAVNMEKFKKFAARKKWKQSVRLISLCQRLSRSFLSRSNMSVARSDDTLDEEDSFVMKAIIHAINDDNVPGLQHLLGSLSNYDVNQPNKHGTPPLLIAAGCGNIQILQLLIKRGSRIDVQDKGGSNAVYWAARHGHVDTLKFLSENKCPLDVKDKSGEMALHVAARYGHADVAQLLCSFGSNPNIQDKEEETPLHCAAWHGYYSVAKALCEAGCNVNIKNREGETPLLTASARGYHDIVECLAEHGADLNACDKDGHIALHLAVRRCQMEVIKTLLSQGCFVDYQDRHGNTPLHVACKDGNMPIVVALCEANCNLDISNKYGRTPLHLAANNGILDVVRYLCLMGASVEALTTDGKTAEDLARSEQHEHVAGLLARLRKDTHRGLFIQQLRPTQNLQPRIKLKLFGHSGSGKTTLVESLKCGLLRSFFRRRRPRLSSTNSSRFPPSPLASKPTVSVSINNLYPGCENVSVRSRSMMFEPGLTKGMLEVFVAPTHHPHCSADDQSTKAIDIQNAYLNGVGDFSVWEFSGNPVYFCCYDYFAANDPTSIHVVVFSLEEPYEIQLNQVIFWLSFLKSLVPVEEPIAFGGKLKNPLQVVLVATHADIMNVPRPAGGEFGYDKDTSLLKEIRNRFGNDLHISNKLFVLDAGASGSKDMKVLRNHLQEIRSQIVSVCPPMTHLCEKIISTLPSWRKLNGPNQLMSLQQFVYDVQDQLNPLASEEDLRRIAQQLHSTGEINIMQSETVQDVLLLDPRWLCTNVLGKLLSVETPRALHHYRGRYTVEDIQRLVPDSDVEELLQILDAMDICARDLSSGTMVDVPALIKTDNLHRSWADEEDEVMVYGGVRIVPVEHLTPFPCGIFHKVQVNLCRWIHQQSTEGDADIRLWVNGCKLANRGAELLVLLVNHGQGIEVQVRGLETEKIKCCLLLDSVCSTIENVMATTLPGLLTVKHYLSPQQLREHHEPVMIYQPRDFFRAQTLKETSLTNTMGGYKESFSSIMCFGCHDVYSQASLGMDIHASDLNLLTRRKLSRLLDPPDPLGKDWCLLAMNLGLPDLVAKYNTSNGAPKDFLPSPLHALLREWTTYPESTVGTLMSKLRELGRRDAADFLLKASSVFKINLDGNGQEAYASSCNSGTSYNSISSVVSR
Chain of Calcium/calmodulin-dependent protein kinase type II subunit gamma (Homo sapiens) (Q13555 whole entry): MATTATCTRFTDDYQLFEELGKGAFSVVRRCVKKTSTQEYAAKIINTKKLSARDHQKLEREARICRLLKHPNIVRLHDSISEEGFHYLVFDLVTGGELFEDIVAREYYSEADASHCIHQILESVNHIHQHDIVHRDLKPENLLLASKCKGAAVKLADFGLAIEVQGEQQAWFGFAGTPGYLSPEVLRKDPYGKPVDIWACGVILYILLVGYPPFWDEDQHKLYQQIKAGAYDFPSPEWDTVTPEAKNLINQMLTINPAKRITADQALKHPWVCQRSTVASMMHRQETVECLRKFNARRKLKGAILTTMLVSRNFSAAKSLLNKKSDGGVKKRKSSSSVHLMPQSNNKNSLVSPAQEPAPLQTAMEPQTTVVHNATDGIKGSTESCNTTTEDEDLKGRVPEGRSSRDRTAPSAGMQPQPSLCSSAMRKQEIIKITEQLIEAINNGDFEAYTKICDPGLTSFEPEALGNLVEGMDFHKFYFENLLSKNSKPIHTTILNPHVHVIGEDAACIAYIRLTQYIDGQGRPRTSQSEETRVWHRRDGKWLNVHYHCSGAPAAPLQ

In the case of `C[C@@H](N)[C@H]1CC[C@H](C(=O)Nc2ccncc2)CC1`, the residual activity (commonly the signal under treatment as a percentage of the control signal) in assay [1] stood at 123%; in assay [2] it was 125%; in assay [3], 100%; in [4] it was 89%; in assay [5], 107%; in [6] it was 92%. Also, the residual activity in assay [7] was determined as 90%; in [8], 90%; in [9], 104%; in assay [10], 88%; in assay [11] it was 85%; in assay [12], 110%. Moreover, the residual activity in [13] amounted to 87%; in assay [14], 108%; in [15], 105%; in [16], 95%; in [17], 95%; in [18], 70%.

With `CN(C)c1ccc(/C=C2\C(=O)Nc3ccccc32)cc1`, the residual activity in assay [1] is 122%; in assay [2], 116%; in assay [19] it was 101%; in [20], 76%; in [3], 92%; in assay [4], 46%. The residual activity in assay [5] was determined as 89%; in assay [6] it was 35%; in assay [7], 87%; in assay [8], 89%; in assay [9], 80%; in [10] it was 102%. Besides, the residual activity in assay [11] is 88%; in [12], 88%; in assay [13], 101%; in [14], 104%; in [15], 99%; in assay [16], 111%. For the same molecule, the residual activity in [17] is 130%; in assay [18], 25%.

For the molecule `Cc1ccc(NC2=CC(=O)c3sc(C)nc3C2=O)cc1`, the residual activity came to 92% in [1]; 74% in assay [2]; 89% in assay [19]; 81% in assay [20]; 104% in assay [3]; 98% in assay [4]. Further, the residual activity was determined as 95% in [5]; 98% in assay [6]; 113% in assay [7]; 96% in [8]; 89% in [9]; 99% in assay [10]. In addition, the residual activity in [11] was found to be 94%; in assay [12], 118%; in [13] it was 93%; in assay [14] it was 94%; in [15], 101%; in assay [16], 121%. The residual activity in assay [17] came to 91%; in assay [18], 109%.

Consider `COc1cccc(-c2cc(=O)c3ccccc3o2)c1N`, for which the residual activity stood at 97% in assay [1]; 82% in [2]; 92% in [19]; 87% in assay [20]; 98% in assay [3]; 98% in [4]. For the same molecule, the residual activity in [5] amounted to 101%; in assay [6], 99%; in assay [7], 108%; in assay [8], 108%; in assay [9], 90%; in assay [10], 99%. Further, the residual activity in [11] is 99%; in assay [12] it was 107%; in [13] it was 120%; in [14] it was 91%; in assay [16], 122%; in [17] it was 96%. In addition, the residual activity in assay [18] amounted to 101%.

`CC(=O)c1ccc(N2CCOCC2)cc1O`: the residual activity was determined as 108% in [1]; 83% in assay [2]; 89% in assay [19]; 92% in assay [20]; 103% in assay [3]; 96% in assay [4]. Also, the residual activity in assay [5] came out at 102%; in assay [6], 86%; in [7] it was 97%; in assay [8], 98%; in assay [9] it was 89%; in assay [10] it was 100%. In addition, the residual activity in assay [12] came to 75%; in assay [13], 74%; in assay [14], 112%; in [15], 97%; in assay [16], 112%; in assay [17], 130%.

In the case of `Cc1cc2ncc(-c3ccccc3)nc2cc1C`, the residual activity worked out at 89% in assay [2]; 101% in assay [19]; 92% in assay [20]; 94% in assay [4]; 81% in assay [6]; 108% in [7]. For the same molecule, the residual activity was determined as 100% in assay [8]; 88% in assay [9]; 99% in assay [10]; 95% in assay [12]; 67% in assay [13]; 102% in [14]. In addition, the residual activity in [15] turned out to be 90%; in assay [16], 97%; in [17], 135%; in assay [18] it was 70%.

`COc1cc2ncc(-c3ccccc3)nc2cc1OC`: the residual activity in assay [19] came out at 100%; in assay [20] it was 82%; in assay [4], 78%; in assay [6], 80%; in [8], 60%; in assay [9], 78%. Besides, the residual activity in [10] is 83%; in assay [13], 52%; in assay [15] it was 92%; in assay [18] it was 124%.
